# Results: the supplement of paper PMC7411054
# Tests used:
# Settings in all cases: treatment time: 24 h
# A549-ACTB-RAB5A [1] = assay: lowest phenotypically active concentration; higher = less potent
# In short: (§1)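 Cells from fifteen gene-edited reporter lines (A549, HepG2 and WPMY1) were treated for 24 h at 0.3, 1, 3 or 9 µM and imaged live, four wells per condition. Features were normalised per well to solvent control wells. A condition deviated if ≥3 of 4 wells passed the 95th percentile of control Euclidean distances and was reproducible if its median replicate Pearson correlation beat the 95th percentile of non-replicates; phenotypic activity needed both.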
# A549-CANX-COX4 [2] = assay: as above
# In short: as §1
# A549-GM130-SQSTM1 [3] = assay: as above
# In short: as §1
# A549-TP53BP1-CLTA [4] = assay: as above
# In short: as §1
# A549-TUBA1B-RELA [5] = assay: as above
# In short: as §1
# HepG2-GM130-SQSTM1 [6] = assay: as above
# In short: as §1
# A549-ACTB-RAB5A [7] = assay: phenotypically active (imaging signature differs from DMSO and reproducible) at any of 0.3-9 uM (binary (1 = active, 0 = inactive)); higher = active
# In short: as §1
# A549-CANX-COX4 [8] = assay: as above
# In short: as §1
# A549-GM130-SQSTM1 [9] = assay: as above
# In short: as §1
# A549-TP53BP1-CLTA [10] = assay: as above
# In short: as §1
# A549-TUBA1B-RELA [11] = assay: as above
# In short: as §1
# HepG2-ACTB-RAB5A = assay: as above
# In short: as §1
# HepG2-CANX-COX4 = assay: as above
# In short: as §1
# HepG2-GM130-SQSTM1 [12] = assay: as above
# In short: as §1
# HepG2-TP53BP1-CLTA = assay: as above
# In short: as §1
# HepG2-TUBA1B-RELA = assay: as above
# In short: as §1
# WPMY1-CANX-COX4 = assay: as above
# In short: as §1
# WPMY1-GM130-SQSTM1 = assay: as above
# In short: as §1
# WPMY1-TP53BP1-CLTA = assay: as above
# In short: as §1
# WPMY1-TUBA1B-RELA = assay: as above
# In short: as §1
Compound,lowest phenotypically active concentration (A549-ACTB-RAB5A [1]) [µM],lowest phenotypically active concentration (A549-CANX-COX4 [2]) [µM],lowest phenotypically active concentration (A549-GM130-SQSTM1 [3]) [µM],lowest phenotypically active concentration (A549-TP53BP1-CLTA [4]) [µM],lowest phenotypically active concentration (A549-TUBA1B-RELA [5]) [µM],lowest phenotypically active concentration (HepG2-GM130-SQSTM1 [6]) [µM],phenotypically active (A549-ACTB-RAB5A [7]),phenotypically active (A549-CANX-COX4 [8]),phenotypically active (A549-GM130-SQSTM1 [9]),phenotypically active (A549-TP53BP1-CLTA [10]),phenotypically active (A549-TUBA1B-RELA [11]),phenotypically active (HepG2-ACTB-RAB5A),phenotypically active (HepG2-CANX-COX4),phenotypically active (HepG2-GM130-SQSTM1 [12]),phenotypically active (HepG2-TP53BP1-CLTA),phenotypically active (HepG2-TUBA1B-RELA),phenotypically active (WPMY1-CANX-COX4),phenotypically active (WPMY1-GM130-SQSTM1),phenotypically active (WPMY1-TP53BP1-CLTA),phenotypically active (WPMY1-TUBA1B-RELA)
CN(C)CC(=O)N1CCC[C@@H](n2nc(-c3ccc(Oc4ccccc4)cc3)c3c(N)ncnc32)C1,1,9,1,9,1,3,1 (active),1 (active),1 (active),1 (active),1 (active),1 (active),1 (active),1 (active),1 (active),1 (active),1 (active),1 (active),1 (active),1 (active)
CNC1CCC2(C)C(=CCC3C2CCC24CN(C)C(C)C2CCC34)C1 (stereo not given) [Isoconessimine],≤ 0.3,9,≤ 0.3,1,≤ 0.3,1,1 (active),1 (active),1 (active),1 (active),1 (active),1 (active),1 (active),1 (active),1 (active),1 (active),1 (active),1 (active),1 (active),1 (active)
Cc1cc(Nc2nc(N[C@@H](C)c3ncc(F)cn3)ncc2Cl)n[nH]1,3,3,3,3,1,3,1 (active),1 (active),1 (active),1 (active),1 (active),1 (active),1 (active),1 (active),1 (active),1 (active),1 (active),1 (active),1 (active),1 (active)
C[C@@H]1COCCN1c1cc(C2(S(C)(=O)=O)CC2)nc(-c2cccc3[nH]ccc23)n1,≤ 0.3,1,≤ 0.3,≤ 0.3,1,1,1 (active),1 (active),1 (active),1 (active),1 (active),1 (active),1 (active),1 (active),1 (active),1 (active),1 (active),1 (active),1 (active),1 (active)
COc1cc(/C=C/C(=O)N2CCC=CC2=O)cc(OC)c1OC [Piperlongumine],3,9,3,9,9,3,1 (active),1 (active),1 (active),1 (active),1 (active),1 (active),1 (active),1 (active),1 (active),1 (active),1 (active),1 (active),1 (active),1 (active)
COc1cc(Br)c(Nc2nc(-c3c(C)nc4ncccn34)cs2)c(Br)c1,1,1,1,1,1,1,1 (active),1 (active),1 (active),1 (active),1 (active),1 (active),1 (active),1 (active),1 (active),1 (active),1 (active),1 (active),1 (active),1 (active)
O=C(CCCCCN1C(=O)c2cccc3cccc(c23)C1=O)NO [Scriptaid],≤ 0.3,1,≤ 0.3,1,≤ 0.3,≤ 0.3,1 (active),1 (active),1 (active),1 (active),1 (active),1 (active),1 (active),1 (active),1 (active),1 (active),1 (active),1 (active),1 (active),1 (active)
O=C(c1cccc(Cl)c1F)N1CCN(Cc2cccc(Nc3nccs3)n2)CC1,≤ 0.3,1,1,1,1,≤ 0.3,1 (active),1 (active),1 (active),1 (active),1 (active),1 (active),1 (active),1 (active),1 (active),1 (active),1 (active),1 (active),1 (active),1 (active)
O=C(CCCCCCC(=O)Nc1ccccc1)NO,≤ 0.3,1,1,1,1,≤ 0.3,1 (active),1 (active),1 (active),1 (active),1 (active),1 (active),1 (active),1 (active),1 (active),1 (active),1 (active),1 (active),1 (active),1 (active)
COc1cc2c(Nc3ccc(Br)cc3F)ncnc2cc1OCC1CCN(C)CC1 [vandetanib],1,3,1,3,1,3,1 (active),1 (active),1 (active),1 (active),1 (active),1 (active),1 (active),1 (active),1 (active),1 (active),1 (active),1 (active),1 (active),1 (active)
COc1cc(C)c(Sc2cnc(NC(=O)c3ccc(CNC(C)C(C)(C)C)cc3)s2)cc1C(=O)N1CCN(C(C)=O)CC1 (stereo not given),1,9,3,9,1,3,1 (active),1 (active),1 (active),1 (active),1 (active),1 (active),1 (active),1 (active),1 (active),1 (active),1 (active),1 (active),1 (active),1 (active)
